MITF TRPM1 inh: inhibitors of MITF-driven TRPM1 promoter in melanoma cells; actives 0.83% (n = 330,000); SK-MEL-5 TRPM1 promoter luciferase, 24 h; inhibition, % at 12.5 µM;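 active means mean inhibition across replicates of 60% or more, whatever share of single replicates reaches that level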
HIF-2a inh: inhibitors of HIF-2a; inhibition, % at 18.8 µM; AID 624352; 786-0 RCC cells HIF-2a reporter, luciferase luminescence, overnight; actives 0.72% (n = 360,000);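 active means inhibition of the luminescence signal of 40% or more relative to plate controls, in a single-dose primary screen at 18.75 µM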
CHOP inh: CHOP inhibition in unfolded protein response. inhibition, % at 10 µM. CHO-K1 CHOP-promoter luciferase, tunicamycin-induced, 15-18 h. AID 2732. actives 3.8% (n = 220,000);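 active means compounds that reduced the stress-induced luciferase reporter signal by more than about 70% of percent inhibition, limit read from the data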;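 further: 0% = tunicamycin plus vehicle and 100% = wells without tunicamycin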
KKLEB cytotox: CF airway cell cytotoxicity counter-screen; KKLEB CF airway cells viability, ATPlite luminescence, overnight; stronger effect = lower value; cells stimulated with P. aeruginosa culture filtrate; activity change (cytotoxicity), % at 5 µM; actives 0.36% (n = 360,000); AID 602141;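 active means corrected activity change at or below -50% at 5 µM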
Peg3 prom inh-1: inhibitors of Peg3 promoter | actives 1.7% (n = 360,000) | inhibition, % at 20 µM | HeLa PEG-Prom luciferase reporter, luminescence, overnight;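 active means inhibition of at least 50% at 20 µM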
CF NFkB block: cystic fibrosis NF-kB activation inhibition | KKLEB NF-kB-GFP reporter, PAF-induced, GFP fluorescence overnight | inhibition, % at 5 µM | actives 0.86% (n = 360,000) | AID 588850;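 active means at least 50% inhibition at 5 µM, scaled per plate between neutral and stimulator controls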;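 further: PAF is a Pseudomonas aeruginosa culture filtrate used as stimulus; plate controls were PAF-stimulated DMSO wells for no effect and unstimulated DMSO wells for full effect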
Peg3 prom inh-2: Peg3 promoter inhibition confirmation. shares compounds with Peg3 prom inh-1. HeLa PEG-Prom luciferase reporter, luminescence, overnight. inhibition, % at 20 µM. actives 84% (n = 1,300);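 active means at 20 µM dose, 40% or more inhibition averaged across four replicates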
* = called active by the depositor. An excerpt weighted towards active compounds, which were near 4.3% of everything screened.

Screening COCCNC(=O)C1(C)CCN(C(=O)c2oc3ccccc3c2C)C1 (stereo not given) returned HIF-2a inh -2.5, KKLEB cytotox 5.3, Peg3 prom inh-1 5.3 and CF NFkB block -13.2.
N#CC(c1ccc(O)cc1)N1CCN(C(C#N)c2ccc(O)cc2)CC1 (stereo not given) was read as MITF TRPM1 inh -2.4, HIF-2a inh 7.4, KKLEB cytotox 1.2, Peg3 prom inh-1 -16.4 and CF NFkB block -7.6.
For COc1ccc(-n2ncc3c(N(C)C4CCCCC4)ncnc32)cc1 the results were MITF TRPM1 inh 58.8, HIF-2a inh 70.3*, KKLEB cytotox -79.2*, Peg3 prom inh-1 71.4*, CF NFkB block 11.4 and Peg3 prom inh-2 70.6*.
For COc1ccc(-c2cc(C(=O)N(C)CC(=O)Nc3ccccc3Br)c3ccccc3n2)cc1OC the results were MITF TRPM1 inh -2.2, HIF-2a inh -0.5, KKLEB cytotox -26.1, Peg3 prom inh-1 53.9*, CF NFkB block 21.0 and Peg3 prom inh-2 27.1.
`COCCNC(=O)C1(C)CCCN(C(=O)c2ccc3c(c2)CCO3)C1` (stereo not given) gave HIF-2a inh 1.1, KKLEB cytotox -0.2, Peg3 prom inh-1 -13.3 and CF NFkB block 11.2.
For CCc1[nH]nc2c1C(c1ccsc1)C(C#N)=C(N)O2 (stereo not given) the results were MITF TRPM1 inh 9.8, HIF-2a inh 29.6, CHOP inh 34.3, KKLEB cytotox 1.9, Peg3 prom inh-1 4.2 and CF NFkB block -6.3.
Screening Cc1ccc(C(=O)CNc2cccc(Cl)c2)cc1 returned MITF TRPM1 inh -68.8, HIF-2a inh -99.6, CHOP inh -39.3, KKLEB cytotox -1.9, Peg3 prom inh-1 -58.5 and CF NFkB block 7.2.
Screening CN(C)N=Nc1ccc(-c2cn(Cc3ccccc3)cn2)cc1 returned MITF TRPM1 inh -26.0, HIF-2a inh -237.5, KKLEB cytotox -1.2, Peg3 prom inh-1 -200.2 and CF NFkB block -14.6.
For O=C(CCCN1C(=O)/C(=C/c2ccccc2Cl)SC1=S)NNC(=O)c1ccc(Cl)cc1 the results were MITF TRPM1 inh 37.3, HIF-2a inh 73.3*, CHOP inh 92.5*, KKLEB cytotox -8.9, Peg3 prom inh-1 63.8*, CF NFkB block 4.1 and Peg3 prom inh-2 44.7*.
`CC(C)(C)NC(=O)Cn1nnc(-c2ccccc2NC(=O)c2ccco2)n1` gave MITF TRPM1 inh -8.7, HIF-2a inh 11.2, CHOP inh -0.9, KKLEB cytotox 3.4, Peg3 prom inh-1 3.0 and CF NFkB block -7.5.
For CCCCCCC=C1CCC(CN2CCCC2)C1=O (stereo not given) the results were HIF-2a inh -6.7, KKLEB cytotox -4.0, Peg3 prom inh-1 101.5*, CF NFkB block -12.3 and Peg3 prom inh-2 76.6*.
O=C(c1ccc(COc2ccc(Cl)cc2)o1)N1CCN(Cc2ccc3c(c2)OCO3)CC1 was read as MITF TRPM1 inh 0.7, HIF-2a inh 19.0, CHOP inh 7.4, KKLEB cytotox 1.9, Peg3 prom inh-1 14.6 and CF NFkB block -16.4.
COc1ccc2nc3n(c(=O)c2c1)-c1cc2ccccc2cc1C(=O)NC3Cc1ccc(O)cc1 (stereo not given) was read as HIF-2a inh 16.8, KKLEB cytotox -1.4, Peg3 prom inh-1 78.0*, CF NFkB block -3.8 and Peg3 prom inh-2 86.2*.
`Cc1cccc(NC(=O)CSc2nc3ccccc3c3nc(CCc4c(C)n[nH]c4C)nn23)c1` gave MITF TRPM1 inh -4.2, HIF-2a inh -7.5, CHOP inh -3.2, KKLEB cytotox -41.5, Peg3 prom inh-1 57.4*, CF NFkB block 30.6 and Peg3 prom inh-2 58.0*.
For NC(c1csc(Nc2nccc(C(F)(F)F)n2)n1)C1CCCCC1 (stereo not given) the results were HIF-2a inh -0.7, KKLEB cytotox -0.1, Peg3 prom inh-1 82.5*, CF NFkB block -3.9 and Peg3 prom inh-2 94.0*.
For Cc1ccccc1NC(=O)Nc1nc(C(N)C2CCCCC2)cs1 (stereo not given) the results were HIF-2a inh 1.6, KKLEB cytotox -13.8, Peg3 prom inh-1 85.7*, CF NFkB block 17.6 and Peg3 prom inh-2 80.6*.
For O=C(c1ccoc1)N1CCN(c2cc(-c3cccnc3)nc3cc(-c4cccc(Cl)c4)nn23)CC1 the results were HIF-2a inh -5.7, KKLEB cytotox -1.4, Peg3 prom inh-1 54.1*, CF NFkB block 4.3 and Peg3 prom inh-2 28.6.
For COCC(=O)N1CCC(Oc2ccc(C(=O)NCCc3ncccc3C)cc2)CC1 the results were MITF TRPM1 inh -4.7, HIF-2a inh -6.1, KKLEB cytotox 31.1, Peg3 prom inh-1 22.4 and CF NFkB block -0.1.
For O=C1N[C@@H](c2ccccc2)COC(=O)[C@@H](Cc2ccc(F)cc2)CC/C=C/C[C@@H]1CC(=O)N(CCO)Cc1ccccc1 the results were MITF TRPM1 inh 7.9, HIF-2a inh 7.5, KKLEB cytotox 10.4, Peg3 prom inh-1 26.9 and CF NFkB block -15.6.
Screening COc1cc(SC)ccc1C(=O)Nc1ncc(C)s1 returned MITF TRPM1 inh 65.5*, HIF-2a inh 48.9*, CHOP inh 69.3, KKLEB cytotox -53.3*, Peg3 prom inh-1 77.2*, CF NFkB block -9.6 and Peg3 prom inh-2 60.8*.
`O=C(COc1ccc2c(c1)CCC2)Nc1ccccn1` gave MITF TRPM1 inh 51.0, HIF-2a inh 59.8*, KKLEB cytotox -33.7, Peg3 prom inh-1 74.9*, CF NFkB block 15.6 and Peg3 prom inh-2 67.0*.
Screening COc1cc(/C=C/c2ccc3cccc(O)c3n2)c(Br)cc1O returned MITF TRPM1 inh 1.4, HIF-2a inh -141.3, KKLEB cytotox -10.0, Peg3 prom inh-1 98.1*, CF NFkB block -5.5 and Peg3 prom inh-2 91.7*.
`O=S(=O)(Nc1cccc(CCc2ccccn2)c1)c1cc(Cl)ccc1Cl` gave MITF TRPM1 inh -45.1, HIF-2a inh 12.8, CHOP inh 13.6, KKLEB cytotox 2.8, Peg3 prom inh-1 13.1 and CF NFkB block 2.4.
Screening NC1=NC[C@H](Cc2ccc(O)cc2)N1CCCCC1CCCCC1 returned MITF TRPM1 inh 42.6, HIF-2a inh 14.3, CHOP inh -1.1, KKLEB cytotox -19.3, Peg3 prom inh-1 -0.5 and CF NFkB block -0.4.
For COc1ccc(CCNC(=O)c2cc3c(=O)n4ccccc4nc3n(C3CCCCC3)c2=N)cc1 the results were MITF TRPM1 inh -7.1, HIF-2a inh 6.9, KKLEB cytotox -28.6, Peg3 prom inh-1 87.7*, CF NFkB block 21.5 and Peg3 prom inh-2 53.9*.
